Experimental data reported in PMC5836133, “The intracellular immune receptor Rx1 regulates the DNA-binding activity of a Golden2-like transcription factor”.
Over roughly 16,000 sequences, “e-score” has its median near -0.044; the highest 2% begin near 0.38. Only a selection was taken, and the highest values are over-represented in it overall.

Target: T1, GST-NbGlk1(82-244) (Nicotiana benthamiana)
T1 chain: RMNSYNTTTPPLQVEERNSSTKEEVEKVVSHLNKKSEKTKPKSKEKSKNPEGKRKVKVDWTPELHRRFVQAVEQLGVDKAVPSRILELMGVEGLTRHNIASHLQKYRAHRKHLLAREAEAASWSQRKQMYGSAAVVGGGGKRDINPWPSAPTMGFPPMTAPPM
Experiment: protein-binding microarray; NbGlk1 is a Golden2-like transcription factor of Nicotiana benthamiana; high values mean tight binding
Details: protein: recombinant; tags: GST (pTH6838); dsDNA, one strand shown

Sequence | binding signal
AAAATCAC | 0.36 ± 0.0307 E-score
CAATCCCG | 0.284 ± 0.05 E-score
AAATCCCG | 0.435 ± 0.00616 E-score
AATCTCAC | 0.394 ± 0.0342 E-score
ATCCATTG | 0.253 ± 0.0582 E-score
AGATCGGA | 0.277 ± 0.0345 E-score
AATCCGAC | 0.375 ± 0.0477 E-score
ATCGCATG | 0.29 ± 0.0714 E-score
ATCTCCAG | 0.293 ± 0.0251 E-score
AACGTAAT | 0.361 ± 0.0152 E-score
ATATCCGC | 0.4112 ± 0.0033 E-score
AATCTAGT | 0.421 ± 0.0336 E-score
AAATCGAA | 0.329 ± 0.0505 E-score
ATCTAGAG | 0.238 ± 0.0882 E-score
AATCATGA | 0.254 ± 0.0429 E-score
CAATCTAC | 0.341 ± 0.0196 E-score
AAGATCAT | 0.214 ± 0.0212 E-score
CAATCCAC | 0.328 ± 0.0614 E-score
AATCCTGC | 0.356 ± 0.0181 E-score
AATCAAGC | 0.22 ± 0.0411 E-score
AATCACCG | 0.281 ± 0.0154 E-score
AATCTTAT | 0.377 ± 0.038 E-score
ATCCCGAT | 0.294 ± 0.0618 E-score

Sequence | binding signal
ACAAGATA | 0.322 ± 0.00757 E-score
AGGATCGC | 0.357 ± 0.0151 E-score
AATCCATT | 0.38 ± 0.039 E-score
AATCTTGT | 0.397 ± 0.0291 E-score
CAAATCCG | 0.389 ± 0.00882 E-score
CAAAATCC | 0.42 ± 0.00492 E-score
ATTCGTAA | 0.208 ± 0.00392 E-score
AATCTGAC | 0.417 ± 0.0317 E-score
AATATTCC | 0.341 ± 0.0191 E-score
AGTATCCG | 0.328 ± 0.0412 E-score
ATCCGGTG | 0.295 ± 0.0985 E-score
CAGATTAC | 0.47655 ± 0.000118 E-score
ATTCCCGA | 0.333 ± 0.0675 E-score
ATCCTCAA | 0.322 ± 0.0217 E-score
CAATCTTC | 0.294 ± 0.0422 E-score
ATCCCCGC | 0.2 ± 0.0376 E-score
AATCCTAG | 0.388 ± 0.0422 E-score
ATATAATC | 0.297 ± 0.00596 E-score
AAAATCCT | 0.433 ± 0.0284 E-score
ACGATTTG | 0.264 ± 0.0306 E-score
ATTGTGTG | 0.203 ± 0.0438 E-score
ATCGGGAA | 0.276 ± 0.0291 E-score
AAAAAATC | 0.439 ± 0.0166 E-score

Sequence | binding signal
AAGAATCC | 0.455 ± 0.016 E-score
ATGTAATC | 0.462 ± 0.0104 E-score
AGAGGAAT | 0.21 ± 0.0368 E-score
AATCTAGA | 0.452 ± 0.018 E-score
ATTGCACC | 0.222 ± 0.00533 E-score
AGAATCGG | 0.375 ± 0.00432 E-score
ATCGCGTC | 0.285 ± 0.0397 E-score
AAATCTGA | 0.469 E-score
AAAGATAT | 0.342 ± 0.0309 E-score
ACCGATAT | 0.364 ± 0.00959 E-score
AAAGGATT | 0.372 ± 0.061 E-score
ATACAATC | 0.274 ± 0.01 E-score
ATTCTATC | 0.261 ± 0.0903 E-score
ATTACAAA | 0.302 ± 0.0597 E-score
AAAGATTA | 0.318 ± 0.0346 E-score
CAAGAATC | 0.3851 ± 0.0038 E-score
ATTTGTTA | 0.237 ± 0.0814 E-score
ATATTTTC | 0.363 ± 0.0153 E-score
AAAGATCC | 0.292 ± 0.0246 E-score
ATTACTAG | 0.207 ± 0.0664 E-score
ATTTTTTG | 0.315 ± 0.021 E-score
ATTGCGGA | 0.359 ± 0.0313 E-score
ACGATTTC | 0.411 ± 0.0236 E-score

Sequence | binding signal
AAATCCCA | 0.4 ± 0.00412 E-score
AGATTCCC | 0.493 ± 0.00512 E-score
AAACGGAT | 0.245 ± 0.00295 E-score
AATCCCAT | 0.331 ± 0.00747 E-score
ATCGCCAA | 0.206 ± 0.00895 E-score
ACATATCT | 0.344 ± 0.0128 E-score
ATCGCGAC | 0.287 ± 0.126 E-score
ATATCCAG | 0.3945 ± 0.00384 E-score
ATTATTTC | 0.219 ± 0.0605 E-score
AAAATCAT | 0.302 ± 0.0817 E-score
ATCCGCAT | 0.272 ± 0.0412 E-score
ACTCAGAT | 0.255 ± 0.0118 E-score
ATTCTCAC | 0.299 ± 0.0167 E-score
AATCGTAT | 0.339 ± 0.0131 E-score
ATCTCCGC | 0.293 ± 0.0913 E-score
ATTCCGCA | 0.238 ± 0.0649 E-score
ACGTGATC | 0.232 ± 0.0142 E-score
AGATTATA | 0.31 ± 0.0066 E-score
ATAATCTA | 0.334 ± 0.0306 E-score
AAAGCGAT | 0.215 ± 0.0733 E-score
ACGATATC | 0.444 ± 0.0119 E-score
CAAGATTA | 0.314 ± 0.00322 E-score
AGTAAAAT | 0.292 ± 0.0131 E-score

Sequence | binding signal
ATAATCCC | 0.212 ± 0.0485 E-score
AGGATTCG | 0.352 ± 0.0252 E-score
AGATATGA | 0.318 ± 0.00331 E-score
ATATCAAG | 0.298 E-score
ACCAAAAT | 0.245 ± 0.0514 E-score
ACAATCCA | 0.3331 ± 0.000895 E-score
ATCTGGTG | 0.3327 ± 0.000333 E-score
ATATTTCC | 0.369 ± 0.00928 E-score
AATCATAT | 0.28 ± 0.0597 E-score
AGGGATAT | 0.353 ± 0.00472 E-score
AGAAAAAT | 0.252 ± 0.0352 E-score
AGATCGTA | 0.283 ± 0.0295 E-score
ATATCGTC | 0.328 ± 0.0135 E-score
AAAATATG | 0.218 ± 0.038 E-score
ATATCGAG | 0.296 ± 0.0718 E-score
ATTACGAC | 0.351 ± 0.0302 E-score
AAGGATCT | 0.335 ± 0.00404 E-score
AGATCGTC | 0.3356 ± 0.00264 E-score
AATCCTCG | 0.345 ± 0.0473 E-score
AAAATTCG | 0.282 ± 0.0182 E-score
